This is part of a sample that, as a whole, favours compounds with a hit. Of some 83,000 tested, about 20% had one in any assay.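 Plates (96-well) were seeded with cells, treated with compound at one concentration, and incubated for 48 hours before percent growth was determined.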 Calls of active or inactive are those of the source. Rule for the calls: active = growth percent below 10; inactive = the rest.
Experiments:
Test in all cases: NCI-60 one-dose screen, 48 h (100 = growth as untreated, 0 = no growth, -100 = all killed)
Details in all cases: 10 µM unless noted
[1] = test system: NCI-H23 lung
[2] = test system: NCI-H226 lung
[3] = test system: NCI-H322M lung
[4] = test system: HOP-62 NSCLC
[5] = test system: NCI-H460 lung
[6] = test system: HOP-92 NSCLC
[7] = test system: NCI-H522 lung
[8] = test system: A549/ATCC NSCLC
[9] = test system: 786-0 renal
[10] = test system: COLO 205 colon
[11] = test system: DU-145 prostate
[12] = test system: K-562 leukemia
[13] = test system: MALME-3M melanoma
[14] = test system: MDA-MB-231 breast
[15] = test system: SF-268 CNS
[16] = test system: SF-295 CNS
[17] = test system: SF-539 CNS
[18] = test system: UACC-257 melanoma
[19] = test system: M14 melanoma
[20] = test system: RXF 393 renal

Measured: growth

CC1=NNC(=O)C1CCC(=O)N/N=C(\C)c1ccc2ccccc2c1 (stereo not drawn)
inactive: [1] 104% | [2] 99.6% | [3] 122% | [4] 115% | [5] 108% | [6] 94.4% | [7] 96.1% | [8] 95.3% | [9] 103% | [10] 167% | [11] 102% | [12] 97.6% | [13] 120% | [14] 111% | [15] 98.9% | [16] 323% | [17] 94.8% | [18] 99.9% | [19] 113%

CC(=O)[C@@H]1CC[C@]2(C(N)=O)CC[C@]3(C)[C@H](CC[C@@H]4[C@@]5(C)CCC(=O)C(C)(C)[C@@H]5CC[C@]43C)[C@@H]12
inactive: [1] 95.1% | [2] 102% | [3] 99.3% | [4] 92% | [5] 101% | [6] 103% | [7] 87.2% | [8] 96.3% | [9] 89.6% | [10] 102% | [11] 105% | [12] 88.4% | [13] 112% | [14] 95.8% | [20] 109% | [15] 95.4% | [16] 93.8% | [17] 99.5% | [18] 93.6% | [19] 93.4%

O=C1Nc2cc(-c3ccncc3)ccc2/C1=C/c1ccc[nH]1
inactive: [1] 58.5% | [2] 78.5% | [3] 84% | [4] 105% | [5] 98.9% | [6] 104% | [7] 75.2% | [8] 101% | [9] 102% | [10] 112% | [11] 88.1% | [12] 98.3% | [13] 65.8% | [14] 65.2% | [20] 93.1% | [15] 94.5% | [16] 102% | [17] 91.9% | [18] 114% | [19] 91.9%

O=C1c2ccccc2-c2c1c1c(NCCCO)nc3ccccc3c1n2Cc1ccccc1
inactive: [1] 35.1% | [2] 21.5% | [3] 29.6% | [7] 23.3% | [8] 16% | [10] 62% | [11] 13.2% | [12] 16.9% | [16] 23.1% | [18] 56.5%
active: [4] -35.5% | [5] -29% | [6] -33.4% | [9] -74.3% | [13] -54.6% | [14] -2.22% | [20] -52.2% | [15] -5.13% | [17] -49.2% | [19] -53%

Cc1nccc2c3ccc(OCc4cn(-c5ccc(Cl)cc5)nn4)cc3n(CCCc3ccccc3)c12
active: [2] -10.9% | [4] 6.51% | [8] 4.77% | [9] -72.6% | [10] -3.42% | [13] -7.83% | [20] -2.27% | [15] -5.93% | [16] 8.27% | [17] -16.5% | [18] -34.6% | [19] -73.2%
inactive: [1] 70.5% | [3] 50% | [5] 14.4% | [6] 26.6% | [7] 46.6% | [11] 27.6% | [12] 11.1% | [14] 27.4%

N#Cc1c(NC(=O)c2cccc(Br)c2)sc2c1CCCC2
inactive: [1] 91% | [2] 89.8% | [3] 79.1% | [4] 83.3% | [5] 75.3% | [6] 86.2% | [7] 75.9% | [8] 75.2% | [9] 82.6% | [10] 94.2% | [11] 89.7% | [12] 22.5% | [13] 62.4% | [14] 82.2% | [20] 96.8% | [15] 97.6% | [16] 80.8% | [17] 86.6% | [18] 83.4% | [19] 72.2%

O=S(=O)(c1ccc(N/N=C\c2ccccc2)cc1)c1ccc(N/N=C/c2ccccc2)cc1
active: [6] 8.56%
inactive: [1] 43.6% | [2] 83.3% | [3] 80% | [4] 46.6% | [5] 40.4% | [7] 60% | [8] 60% | [9] 83.4% | [10] 88.9% | [11] 69% | [12] 79.9% | [13] 55.4% | [14] 49.4% | [20] 72.8% | [15] 75.1% | [16] 58.2% | [17] 65.9% | [18] 80.5% | [19] 76.7%

Clc1ccc(N2N=C(c3cccc(Nc4ccncc4)c3)CC2c2ccc(Br)cc2)cc1 (stereo not drawn)
inactive: [1] 57.1% | [2] 92.2% | [3] 66.2% | [6] 60.3% | [8] 16.7% | [9] 105% | [11] 24.8% | [14] 31.8% | [15] 72.2% | [17] 83.8% | [18] 77.8% | [19] 107%
active: [4] -39.3% | [5] -82.6% | [7] -13.2% | [10] -48.7% | [12] 1.38% | [13] -40.5% | [16] -69%

O=C(Nc1ccc2cc3ccc(NC(=O)N4CCCCCC4)cc3nc2c1)N1CCCCCC1
inactive: [3] 31.4%
active: [1] -39% | [2] -58.5% | [4] -47.4% | [5] -55.6% | [6] -77.8% | [7] -70.4% | [8] -11.3% | [9] -57.9% | [10] -48.8% | [11] -25.7% | [12] -11.1% | [13] -85.3% | [14] -69.1% | [20] -76.3% | [15] -41.3% | [16] -79.4% | [17] -71.1% | [18] -75.7% | [19] -66.2%

C=C(C)[C@@H]1CC[C@]2(C(=O)N3CCN(C)CC3)CC[C@]3(C)[C@H](CC[C@@H]4[C@@]5(C)CCC(=O)C(C)(C)[C@@H]5CC[C@]43C)[C@@H]12
inactive: [1] 89.9% | [2] 88.5% | [3] 91.5% | [4] 86.4% | [5] 21% | [6] 52.8% | [7] 85.1% | [8] 85.1% | [9] 71.1% | [10] 72.4% | [11] 82.8% | [12] 60.5% | [13] 89% | [14] 79.4% | [20] 80.5% | [15] 77.2% | [16] 103% | [17] 73.9% | [18] 101% | [19] 94.7%

COc1ccc2c(c1)OC13Oc4cc(OC)ccc4C=C1CCCC3=C2
active: [10] -9.95%
inactive: [1] 48.3% | [2] 64.1% | [3] 80.8% | [4] 41.4% | [5] 14.3% | [6] 26.6% | [7] 20.4% | [8] 75% | [9] 38.7% | [11] 33.9% | [12] 23.5% | [13] 70.3% | [14] 32% | [20] 16% | [15] 38.5% | [16] 78.6% | [17] 84.5% | [18] 52.5% | [19] 31.5%

NC(=S)N/N=C/c1ccc(OC(=O)COc2cc(Cl)c(Cl)cc2Cl)cn1
inactive: [1] 28.1% | [2] 84.6% | [3] 57.2% | [4] 85.6% | [5] 79.9% | [6] 48.6% | [7] 23.8% | [8] 107% | [9] 19.9% | [10] 117% | [11] 36.4% | [12] 48.6% | [13] 75.7% | [14] 82.6% | [20] 50.1% | [15] 41.2% | [16] 134% | [17] 29.5% | [18] 78.9% | [19] 41.2%

NC(=O)c1cccc(-n2ccc3cc(NC(=O)Nc4cc(C(F)(F)F)cc(C(F)(F)F)c4)ccc32)n1
inactive: [1] 44.5% | [2] 70% | [3] 71.4% | [4] 44.8% | [5] 29% | [6] 52.5% | [7] 59.1% | [8] 34.1% | [9] 24.3% | [10] 62.5% | [11] 50.7% | [12] 33.4% | [13] 43.1% | [14] 65.5% | [15] 38.5% | [16] 18.5% | [17] 52.2% | [18] 72.2% | [19] 51%
active: [20] 7.56%

CN(C)C(C(N)=O)c1ccc(Cl)cc1 (stereo not drawn)
inactive: [1] 104% | [2] 103% | [3] 103% | [4] 99.6% | [5] 109% | [6] 71.4% | [7] 96.1% | [8] 96.6% | [9] 96.1% | [10] 110% | [11] 107% | [12] 98.8% | [13] 103% | [14] 98.3% | [20] 118% | [15] 102% | [16] 100% | [17] 99.5% | [18] 95.5% | [19] 96.7%

CC(=O)N1c2ccccc2NC2=C(C(=O)N(Cc3ccccc3)C2(C)C)C1c1ccco1 (stereo not drawn)
active: [5] 4.83% | [11] 7.82% | [14] 9.25% | [20] -11.7% | [16] -0.752% | [17] -17.9% | [19] -13.6%
inactive: [1] 20.9% | [2] 65.7% | [3] 44.6% | [4] 33.1% | [6] 21.1% | [7] 21.8% | [8] 22% | [9] 21.4% | [10] 16.8% | [12] 12.6% | [13] 69.9% | [15] 42.7% | [18] 77.6%

O=C(Nc1nc(-c2ccc(Br)cc2)cs1)c1cc(-c2ccc(Br)cc2)nc2ccc(Cl)cc12
inactive: [1] 69.7% | [2] 76.3% | [3] 89.9% | [4] 80.1% | [5] 88.3% | [6] 71.7% | [7] 76.9% | [8] 84.8% | [9] 94.3% | [10] 84.5% | [11] 92.6% | [12] 56.6% | [13] 105% | [14] 74.1% | [20] 100% | [15] 85% | [16] 97.8% | [17] 99.1% | [18] 101% | [19] 99.1%

— PubChem BioAssay (NCI)
